Consider twelve molecules from PubChem BioAssay (NCATS).

Records with an inconclusive call do not appear. Activity calls are given as the source filed them. Unless noted, the call rests on the fitted dose curve; in most records, active means well fitted curve in the direction sought with a large enough effect; inconclusive means small, poorly fitted or top-dose-only effect, or another doubt; inactive means no such curve, though single readings can be large; an effect the other way counts as inactive or inconclusive.

Assay [1] in a line: P-glycoprotein substrates identified in KB-8-5-11 adenocarcinoma cell line, qHTS therapeutic library screen (AID 1346987). Further: nearly all actives have a fitted effect of over 65% in size. Further: potency means the concentration at half of the fitted maximal effect. A digest of the protocol:
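Compounds are pinned in dose-response onto KB-8-5-11 cells (500 cells/well, colchicine-free medium) and left 72 h at 37 degree C. CellTiter-Glo luminescence then yields AC50 values.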
On the technique in general: In qHTS, concentration-response curves come from the screen itself.

Assay [2] can be described thus: Primary qHTS for inhibitors of nuclear receptor binding SET domain protein 2 (NSD2) in an isogenic RCH-ACV NSD2 p.E1099K mutant (9B) (AID 1645876). Further: nearly all actives have a fitted effect of over 70% in size. Further: potency means the concentration at half of the fitted maximal effect.
Assay [3] in a line: Primary qHTS for inhibitors of nuclear receptor binding SET domain protein 2 (NSD2) in an RCH-ACV wild type WT cells (2C) (AID 1645877). Further: potency means the concentration at half of the fitted maximal effect; nearly all actives have a fitted effect of over 70% in size.
Assay [4] deals with Catechol O-methyltransferase (Homo sapiens) (UniProt P21964). The assay can be described thus: Confirmatory Screen for Target Class Profiling of Small Molecule Inhibitors of Methyltransferases (AID 1745852). On activity change, negative = inhibition: on the % scale 0 is the no-effect control and ±100 the full control effect. Particulars: MTase-Glo luminescence, SAH detection, recombinant enzyme; measured here: COMT max response; stronger effect = lower value.
Chain of Catechol O-methyltransferase (Homo sapiens) (P21964 whole entry, looked up): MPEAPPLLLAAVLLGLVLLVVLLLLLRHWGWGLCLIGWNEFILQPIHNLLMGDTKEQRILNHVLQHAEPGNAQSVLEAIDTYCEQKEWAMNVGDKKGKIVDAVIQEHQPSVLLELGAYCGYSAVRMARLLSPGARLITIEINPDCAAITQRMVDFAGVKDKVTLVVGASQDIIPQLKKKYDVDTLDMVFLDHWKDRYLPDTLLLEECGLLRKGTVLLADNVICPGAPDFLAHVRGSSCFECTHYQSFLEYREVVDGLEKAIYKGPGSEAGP
Assay [5] deals with Guanidinoacetate N-methyltransferase (Homo sapiens) (UniProt Q14353). The assay is described as above. Conditions: activity change, negative = inhibition: at 57.3 µM (top of the series) unless noted.
Assay [6] concerns the target Nicotinamide N-methyltransferase (Homo sapiens) (UniProt P40261). The assay is described as above. Particulars: MTase-Glo luminescence, SAH detection, recombinant enzyme; measured here: NNMT max response; stronger effect = lower value.
Assay [7] addresses Phenylethanolamine N-methyltransferase (Homo sapiens) (UniProt P11086). The assay is described as above. Particulars: MTase-Glo luminescence, SAH detection, recombinant enzyme; measured here: PNMT max response; stronger effect = lower value.
The next assay relates to KB-3-1. The assay can be described thus: Cytotoxic Profiling of Annotated Libraries Using Quantitative High-Throughput Screening (AID 1296008). Further: nearly all actives have a fitted effect of over 60% in size. Further: potency means the concentration at half of the fitted maximal effect. On max response: on the % scale 0 is the no-effect control and ±100 the full control effect. Conditions: Five cell lines viability, CellTiter-Glo ATP luminescence, 48-72 h; max response: stronger effect = lower value. A digest of the protocol: (§1)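 Cells exposed to compounds for 48 or 72 hr at 37 degrees Celsius. Viability read as ATP-coupled luminescence with CellTiter-Glo after 10 min at room temperature.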
On the technique in general: In ATP-based viability assays light output follows the ATP content of the culture.

The test system of a further assay is HACAT. The assay can be described thus: qHTS assay to identify novel small-molecules to repurpose for Merkel cell carcinoma treatment (AID 1296009). Further: nearly all actives have a fitted effect of over 60% in size. Conditions: MCC and control cell lines, CellTiter-Glo viability, 72 h; at 44.8 µM (top of the series) unless noted. A digest of the protocol:
(§2)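 Dose-response viability screen; 72 hr exposure at 37 degree celsius; CellTiter-Glo added, 10 min room temperature, luminescence read; RLUs scaled between no-cell and DMSO wells.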

For assay [8], the system named is Zika virus NS2B-NS3 protease (unlinked complex). The assay can be described thus: Primary screen GU Rhodamine qHTS for Zika virus inhibitors: Unlinked NS2B-NS3 protease assay (AID 1347159). A digest of the protocol:
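Percent inhibition came from the 15-min rise in Rhodamine110 fluorescence (1.5 microM substrate, ~15% conversion), normalized to no-inhibitor and no-enzyme wells and Hill-fitted. Unlinked protease, 25 nM, pH 8.0 Tris buffer; compounds up to 114 microM, 15-min preincubation.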

The next assay concerns HEK293. The assay can be described thus: Cytotoxic Profiling of Annotated Libraries Using Quantitative High-Throughput Screening (AID 1296008). Further: nearly all actives have a fitted effect of over 60% in size. Further: potency means the concentration at half of the fitted maximal effect. On max response: on the % scale 0 is the no-effect control and ±100 the full control effect. Particulars: Five cell lines viability, CellTiter-Glo ATP luminescence, 48-72 h; max response: stronger effect = lower value. A digest of the protocol: as §1
The subject of another assay is HeLa. The assay can be described thus: Primary qHTS to identify gynecologic anti-cancer compounds using libraries of approved drugs and bioactive compounds (AID 1345084). Further: nearly all actives have a fitted effect of over 55% in size. Further: potency means the concentration at half of the fitted maximal effect. Conditions: Gynecologic cancer cell panel viability, ATPlite luminescence, 48 h; series mostly up to 57.5 µM. A digest of the protocol: (§3)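 Luminescence from the ATPlite ATP-monitoring reagent indicates viable cell number; lower signal means cytotoxicity. Cells received compound 16 h after seeding and were exposed for 48 h across five concentrations.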

The subject of the next assay is NIH3T3. The assay can be described thus: qHTS assay to identify novel small-molecules to repurpose for Merkel cell carcinoma treatment (AID 1296009). Further: nearly all actives have a fitted effect of over 60% in size. Conditions: MCC and control cell lines, CellTiter-Glo viability, 72 h; at 44.8 µM (top of the series) unless noted. A digest of the protocol:
as §2

The next assay relates to SKOV3. The assay can be described thus: Primary qHTS to identify gynecologic anti-cancer compounds using libraries of approved drugs and bioactive compounds (AID 1345084). Further: nearly all actives have a fitted effect of over 55% in size. Further: potency means the concentration at half of the fitted maximal effect. Conditions: Gynecologic cancer cell panel viability, ATPlite luminescence, 48 h; series mostly up to 57.5 µM. A digest of the protocol: as §3
Assay [9] has as its target Cytochrome P450 2D6 (Homo sapiens) (UniProt P10635). The assay can be described thus: Cytochrome P450 family 2 subfamily D member 6 (CYP2D6) small molecule antagonists: luciferase biochemical (cell-free) qHTS assay (AID 1645840; active means well fitted curve in the direction sought with a large enough effect in the repeat runs; an effect the other way counts as inactive or inconclusive; further: nearly all actives have a fitted effect of over 55% in size; further: potency means the concentration at half of the fitted maximal effect; on activity change, negative = inhibition: on the % scale 0 is the no-effect control and ±100 the full control effect). A digest of the protocol:
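P450-Glo CYP2D6 system: proluciferin substrate converted by enzyme to luciferin, read by luminescence proportional to activity. Enzyme-substrate mix with compound 10 min at room temperature, then NADPH regeneration 1 h before detection reagent.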

For assay [10], the target named is Cytochrome P450 2C9 (Homo sapiens) (UniProt P11712). The assay can be described thus: Cytochrome P450 family 2 subfamily C member 9 (CYP2C9) small molecule antagonists: luciferase biochemical (cell-free) qHTS assay (AID 1645842; active means well fitted curve in the direction sought with a large enough effect in the repeat runs; an effect the other way counts as inactive or inconclusive; further: nearly all actives have a fitted effect of over 55% in size; further: potency means the concentration at half of the fitted maximal effect). A digest of the protocol:
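P450-Glo CYP2C9 system: proluciferin substrate with enzyme in mix containing 0.4% BSA, 10 min at room temperature, then NADPH regeneration solution added and incubated 1 h at 37C. Detection reagent stopped reaction; luminescence read after 20 min as RLU.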

Chain of Cytochrome P450 2D6 (Homo sapiens) (P10635 whole entry, looked up): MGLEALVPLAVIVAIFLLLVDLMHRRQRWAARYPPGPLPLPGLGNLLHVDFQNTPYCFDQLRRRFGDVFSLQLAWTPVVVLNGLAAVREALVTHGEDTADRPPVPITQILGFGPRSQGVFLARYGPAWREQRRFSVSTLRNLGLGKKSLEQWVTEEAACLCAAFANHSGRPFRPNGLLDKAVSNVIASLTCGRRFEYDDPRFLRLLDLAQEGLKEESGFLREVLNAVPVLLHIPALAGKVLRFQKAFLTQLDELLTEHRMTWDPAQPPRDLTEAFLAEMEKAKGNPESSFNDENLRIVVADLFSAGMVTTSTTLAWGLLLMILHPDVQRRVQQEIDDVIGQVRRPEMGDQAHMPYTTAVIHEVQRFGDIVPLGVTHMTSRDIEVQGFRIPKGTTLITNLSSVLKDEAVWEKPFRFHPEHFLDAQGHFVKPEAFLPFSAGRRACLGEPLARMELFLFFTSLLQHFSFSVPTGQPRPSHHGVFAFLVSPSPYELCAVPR
Chain of Cytochrome P450 2C9 (Homo sapiens) (P11712 whole entry, looked up): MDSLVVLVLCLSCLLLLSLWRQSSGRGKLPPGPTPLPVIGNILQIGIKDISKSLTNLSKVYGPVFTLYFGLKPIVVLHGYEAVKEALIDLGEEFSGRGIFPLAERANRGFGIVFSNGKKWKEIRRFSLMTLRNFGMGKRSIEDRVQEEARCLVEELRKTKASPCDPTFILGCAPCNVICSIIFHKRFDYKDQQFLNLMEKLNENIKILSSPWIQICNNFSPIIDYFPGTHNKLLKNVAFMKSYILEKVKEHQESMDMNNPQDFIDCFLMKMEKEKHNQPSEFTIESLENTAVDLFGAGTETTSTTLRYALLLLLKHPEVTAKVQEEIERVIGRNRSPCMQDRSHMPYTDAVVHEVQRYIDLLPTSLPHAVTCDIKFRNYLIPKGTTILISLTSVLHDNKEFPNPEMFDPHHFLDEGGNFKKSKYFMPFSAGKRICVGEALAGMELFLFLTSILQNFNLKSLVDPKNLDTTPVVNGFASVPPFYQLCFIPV
Chain of Nicotinamide N-methyltransferase (Homo sapiens) (P40261 whole entry, looked up): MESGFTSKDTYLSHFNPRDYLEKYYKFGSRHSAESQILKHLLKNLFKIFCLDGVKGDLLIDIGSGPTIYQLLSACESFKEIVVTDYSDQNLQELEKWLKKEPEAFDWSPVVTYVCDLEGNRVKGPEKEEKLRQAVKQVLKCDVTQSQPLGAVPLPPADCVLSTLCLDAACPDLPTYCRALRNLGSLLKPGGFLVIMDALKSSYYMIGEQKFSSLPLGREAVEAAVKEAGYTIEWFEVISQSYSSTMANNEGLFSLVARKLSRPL
Chain of Phenylethanolamine N-methyltransferase (Homo sapiens) (P11086 whole entry, looked up): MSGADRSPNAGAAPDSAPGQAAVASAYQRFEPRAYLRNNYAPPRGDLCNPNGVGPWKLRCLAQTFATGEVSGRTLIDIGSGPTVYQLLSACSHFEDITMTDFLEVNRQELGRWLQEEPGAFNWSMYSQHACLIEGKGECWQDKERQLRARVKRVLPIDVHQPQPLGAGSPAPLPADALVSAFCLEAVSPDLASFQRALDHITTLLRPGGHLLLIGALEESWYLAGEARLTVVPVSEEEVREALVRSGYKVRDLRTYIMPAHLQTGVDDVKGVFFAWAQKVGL

As for `CCOC(=O)c1ccnc2cc(C(OCCN3CCCCC3)c3ccccc3Cl)sc12` (centres undefined), the Potency result in [1] is “inactive”. Also, the results for the Potency in assay [2] and in assay [3] were 23 µM (active) and 20.5 µM (active), respectively. Besides, the figures for the activity in assay [4], in [6] and in assay [7] were -1.68%, -18.4% and -4.81%, respectively. The molecule also yielded an activity change, negative = inhibition in assay [5] of 9.58%. For the same molecule, the max response in the assay on KB-3-1 is 5.4% (inactive). In addition, the outcome with HACAT was “inactive”.
In the case of `C=C(CO)[C@@]12O[C@@H]1[C@@]1(C)C(=CC2=O)CC[C@@H](O)[C@@H]1C`, the results for the Potency (in [1]; in assay [2]; in the assay with HEK293) were 13 µM (active), 12.9 µM (active) and 23.1 µM (active), respectively. For the same molecule, the Potency entry (in [8]; with HeLa) was “inactive” each time. Moreover, the outcome in the assay with HACAT was “inactive”.
Take `Cc1sc2c(c1C)C(c1ccc(Cl)cc1)=NC(CC(=O)OC(C)(C)C)c1nnc(C)n1-2` (centres undefined): the Potency in assay [1] was 1.16 µM (active); in [2], 0.183 µM (active); in [3], 0.129 µM (active); in the assay on HEK293 it was 0.651 µM (active).
Take `C[C@]12CC[C@H](O[C@@H]3O[C@H](CO)[C@@H](O)[C@H](O)[C@H]3O)CC1CC[C@@H]1C2CC[C@]2(C)[C@@H](C3=CC(=O)OC3)CC[C@]12O` (some centres undefined): the Potency in assay [1] was 6.32 µM (active); in assay [2] it was 2.52 µM (active); in assay [3] it was 3.17 µM (active); in the assay with HEK293, 3.17 µM (active); in the assay on HeLa it was 10 µM (active); in the assay with SKOV3, 8.91 µM (active). The Potency entry in assay [8] was “inactive”. The outcome in the assay on NIH3T3 was “inactive [at 17.4 µM]”.
Turning to `C[C@@H]1Cc2c(Cl)cc(C(=O)N[C@@H](Cc3ccccc3)C(=O)O)c(O)c2C(=O)O1`, the Potency entry (in [8]; in the assay on HeLa; in the assay with SKOV3) was “inactive” throughout. Moreover, the figures for the Potency in assay [2] and in assay [3] were 8.98 µM (active) and 6.36 µM (active), respectively. For the same molecule, in the assay with HACAT, the outcome is “inactive”.
Take `CCCCn1cc(C(=O)c2cccc3ccccc23)c2ccccc21`: the Potency result (in [1]; in [8]; in assay [9]; in assay [10]; in [2]; in the assay on HeLa) was “inactive” in each case. Further, the Potency entry in the assay on SKOV3 was “inactive”. Further, the outcome in the assay on HACAT was “inactive”.
In the case of `OC(CNc1ccccc1)Cn1c2ccc(Br)cc2c2cc(Br)ccc21` (centres undefined), the Potency in [9] is 16.9 µM (active); in [10], 5.35 µM (active). Besides, the max response with KB-3-1 was -15.3% (inactive). Moreover, the Potency entry with SKOV3 was “inactive”.
For `CCOC(=O)C1(CCc2ccccc2)CCN(Cc2ccc(NC(C)=O)cc2)CC1`, the Potency result (in assay [8]; in the assay on HeLa; in the assay on SKOV3) was “inactive” throughout. In addition, in assay [9], the Potency was 2.13 µM (active). The max response with KB-3-1 is -17.7% (inactive).
For `CCCCCn1cc(C(=O)C2C(C)(C)C2(C)C)c2ccccc21`, the Potency entry in assay [1], in assay [9] and in assay [2] was “inactive” each time. Further, the Potency in assay [10] is 10.7 µM (active). In addition, in the assay on HACAT, the outcome is “inactive”.
Turning to `C=C1[C@@H](O)[C@]2(O)OC[C@]34C2[C@]2(C)C(C[C@H]3OC(=O)[C@H](O)[C@@]14O)C(C)=CC(=O)[C@H]2O` (some centres undefined), the Potency entry (in [1]; in assay [8]; in the assay with HeLa; in the assay on SKOV3) was “inactive” throughout. For the same molecule, the Potency in assay [2] is 4.47 µM (active).
Consider `C/C1=C/[C@@H](C)C/C=C/[C@H]2[C@@H]3O[C@]3(C)[C@@H](C)[C@H]3[C@H](Cc4c[nH]c5ccccc45)NC(=O)[C@]32C(=O)/C=C\C(=O)[C@@H]1O`, for which the Potency result (in [8]; in the assay with HeLa) was “inactive” in each case. Also, the Potency in [2] is 3.99 µM (active); in [3] it was 0.502 µM (active); with KB-3-1 it was 7.96 µM (active).
Regarding `CCCCCn1cc(C(=O)Cc2ccccc2OC)c2ccccc21`, the Potency entry (in [8]; in assay [9]; in the assay on SKOV3) was “inactive” in each case. The Potency in assay [10] is 1.9 µM (active).
